Potency and outcome data for 20 compounds are collected here from PubChem BioAssay (Tox21).

Assay [1] in a line: qHTS assay for identifying genotoxic compounds that show differential cytotoxicity against isogenic chicken DT40 cell lines with known DNA damage response pathways - wild type cell line (AID 743012). Note: nearly all actives have a fitted effect of over 60% in size. Note: potency is the fitted concentration of half-maximal effect. Summed up: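 Parental DNA repair-proficient DT40 cells, 300 per well, were pre-incubated ~0.5 h at 37 C/5% CO2, pin-dosed with compounds in DMSO, then incubated 40 h. Viability was read as CellTiter-Glo luminescence after 30 min at room temperature.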

The nature of assay [2]: qHTS assay for identifying genotoxic compounds that show differential cytotoxicity against isogenic chicken DT40 cell lines with known DNA damage response pathways - Rad54/Ku70 mutant cell line (AID 743015). Note: nearly all actives have a fitted effect of over 60% in size. Note: potency is the fitted concentration of half-maximal effect.
The nature of assay [3]: qHTS assay to identify small molecule antagonists of the androgen receptor (AR) signaling pathway using the MDA cell line - cell viability counter screen (AID 743041; note: nearly all actives have a fitted effect of over 45% in size). In outline:
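MDA-kb2 AR-luc cells (MMTV-luciferase, AR/GR responsive) treated with compounds plus R1881 agonist for 16 h at 37C. CellTiter-Fluor added at 15.5 h; fluorescence read after 30 min in the same wells.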

Assay [4] can be described thus: qHTS assay to identify small molecule antagonists of the thyroid receptor (TR) signaling pathway - cell viability counter screen (AID 743064). Note: nearly all actives have a fitted effect of over 50% in size. Summed up: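 GH3.TRE-Luc rat pituitary cells carrying a TRE-luciferase reporter were treated with compound plus 1 nM T3 (final) for 23.5 h at 37 °C. Viability was then read in the same wells by CellTiter-Fluor fluorescence after a further 30 min.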

Assay [5] in a line: qHTS assay to identify small molecule antagonists of the androgen receptor (AR) signaling pathway - cell viability counter screen (AID 743033; note: nearly all actives have a fitted effect of over 45% in size).
Assay [6] in a line: qHTS assay for identifying genotoxic compounds that show differential cytotoxicity against isogenic chicken DT40 cell lines with known DNA damage response pathways - Rev3 mutant cell line (AID 743014). Note: nearly all actives have a fitted effect of over 55% in size. Note: potency is the fitted concentration of half-maximal effect.
The target of assay [7] is Androgen receptor (Homo sapiens) (UniProt P10275). The assay is described as follows: qHTS assay to identify small molecule agonists of the androgen receptor (AR) signaling pathway (AID 743036; active = well fitted activation curve with a large enough effect in the signal ratio in the repeat runs, with a control signal flat, not every such curve was filed as active; the % refers to the signal ratio). In outline: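 HEK293 cells stably carrying a UAS-driven beta-lactamase reporter (GeneBLAzer AR-UAS-bla-GripTite) were plated at 2,000 cells/well, rested 4 h at 37C, then exposed to compounds in DMSO for 16 h. LiveBLAzer B/G FRET substrate was added for 2 h at room temperature; fluorescence read.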

Assay [8] shares this target. The experiment in a line: qHTS assay to identify small molecule agonists of the androgen receptor (AR) signaling pathway using the MDA cell line (AID 743040; note: nearly all actives have a fitted effect of over 20% in size). Summed up:
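MDA-kb2 breast carcinoma cells carrying MMTV-luciferase (responsive to AR and GR), plated 5 h then treated 16 h with compounds at 37C, 0% CO2. Read-out was ONE-Glo luminescence after 30 min at room temperature.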

Assay [9] has the same target. The experiment in a line: qHTS assay to identify small molecule antagonists of the androgen receptor (AR) signaling pathway using the MDA cell line (AID 743042; note: nearly all actives have a fitted effect of over 55% in size). In outline:
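MDA-kb2 breast carcinoma cells carrying MMTV-luciferase (AR/GR responsive) were co-treated with compounds and the agonist R1881 for 16 h at 37C. Inhibition read as ONE-Glo luminescence; CellTiter-Fluor fluorescence measured in parallel for cytotoxicity.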

Records with an inconclusive call do not appear. Active and inactive are the calls of the source. Unless noted, calls come from the whole dose curve; as a rule, active = well fitted curve in the direction sought with a large enough effect in the repeat runs; inconclusive = weak or mixed curves; inactive = no such curve, though single readings can be large; an effect the other way counts as inactive or inconclusive. Non-standard residues stand in square brackets, D forms with d. Residues, ends and D or L forms follow the SMILES beside them. *: point of attachment. Sta = CC(C)C[C@H](N)[C@@H](O)CC(=O)O; Isovaleryl = CC(C)CC(=O)*

Sequence of Androgen receptor (Homo sapiens) (P10275 whole entry, looked up): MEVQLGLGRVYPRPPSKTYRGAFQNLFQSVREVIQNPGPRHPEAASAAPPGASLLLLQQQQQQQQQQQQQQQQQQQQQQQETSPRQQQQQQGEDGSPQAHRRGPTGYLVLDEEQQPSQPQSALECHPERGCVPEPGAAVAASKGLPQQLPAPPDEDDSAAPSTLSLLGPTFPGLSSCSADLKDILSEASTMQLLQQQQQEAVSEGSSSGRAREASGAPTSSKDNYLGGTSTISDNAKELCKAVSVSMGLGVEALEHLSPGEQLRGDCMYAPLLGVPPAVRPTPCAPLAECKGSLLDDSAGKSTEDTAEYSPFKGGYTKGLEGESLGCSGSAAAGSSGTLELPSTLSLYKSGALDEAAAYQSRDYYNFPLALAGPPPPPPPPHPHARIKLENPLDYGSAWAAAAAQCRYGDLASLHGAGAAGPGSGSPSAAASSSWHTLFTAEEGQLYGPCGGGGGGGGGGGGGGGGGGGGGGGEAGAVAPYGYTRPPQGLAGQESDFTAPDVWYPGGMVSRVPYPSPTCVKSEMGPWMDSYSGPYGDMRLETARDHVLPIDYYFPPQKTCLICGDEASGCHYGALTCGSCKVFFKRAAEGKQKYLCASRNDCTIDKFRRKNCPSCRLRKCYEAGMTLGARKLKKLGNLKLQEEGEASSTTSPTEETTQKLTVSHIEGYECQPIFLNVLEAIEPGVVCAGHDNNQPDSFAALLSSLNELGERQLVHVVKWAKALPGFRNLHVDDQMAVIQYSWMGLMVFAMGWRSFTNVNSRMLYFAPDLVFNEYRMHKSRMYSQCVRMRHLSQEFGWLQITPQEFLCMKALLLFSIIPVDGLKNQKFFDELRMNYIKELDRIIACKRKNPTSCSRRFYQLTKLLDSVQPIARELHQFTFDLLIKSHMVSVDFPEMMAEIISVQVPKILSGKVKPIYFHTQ

For `C[n+]1ccccc1/C=N/O`, the Potency entry in assay [1], in assay [2] and in [4] was “inactive” in each case. Further, the compound was classed as inactive in [3].
Turning to `COC(=O)C(c1ccccc1Cl)N1CCc2sccc2C1` (configuration not stated), the compound was called inactive in [5] and in [3]. The Potency result in [4] was “inactive”.
Take `C=CC(C)(CCC=C(C)C)OC(=O)C(C)C` (configuration not stated): the Potency entry in [1], in assay [6], in [2] and in assay [4] was “inactive” each time. Moreover, the compound was classed as inactive in assay [5] and in assay [3].
For `CC(=O)c1ccc2ccc3ccccc3c2c1`, the Potency in [6] was 60.8 µM (active). For the same compound, the outcome in assay [5] and in [3] was inactive. Besides, the Potency result in assay [4] was “inactive”.
For the compound `NC(=O)CC[C@@H](N)C(=O)O`, the Potency result in [1], in [6], in [2] and in [4] was “inactive” throughout. For the same compound, the call in [5] and in assay [3] was inactive.
In the case of `CC(=O)Nc1ccc(OCCOCCOc2ccc(NC(C)=O)cc2)cc1`, the Potency entry in assay [1], in assay [6], in [2] and in assay [4] was “inactive” throughout. Besides, the call in assay [5] and in assay [3] was inactive.
With `CC(=O)SCC(CC(=O)c1ccc(C)cc1)C(=O)O` (configuration not stated), the Potency result in assay [1], in assay [6], in assay [2] and in assay [4] was “inactive” throughout. The compound was called inactive in assay [5] and in [3].
Take `Cc1ccc(S(=O)(=O)NC(=O)NN2CC3CCCC3C2)cc1` (configuration not stated): the Potency result in assay [1], in [6], in [2] and in [4] was “inactive” throughout. In addition, the call in [5] and in assay [3] was inactive.
With `C[C@@H](CN1CC(=O)NC(=O)C1)N1CC(=O)NC(=O)C1`, the Potency entry in [1], in [6] and in [4] was “inactive” each time. Moreover, the outcome in assay [5], in [7], in assay [8] and in assay [9] was inactive.
For `CC(C)CC(=O)N[C@H](C(=O)N[C@H](C(=O)N[C@@H](CC(C)C)[C@@H](O)CC(=O)N[C@@H](C)C(=O)N[C@@H](CC(C)C)[C@@H](O)CC(=O)O)C(C)C)C(C)C` (Isovaleryl-VV[Sta]A[Sta]-OH), the Potency entry in assay [1], in [2] and in assay [4] was “inactive” each time. Also, the result in assay [5] and in [3] was inactive.
For the compound `CCCCCCCCOCCC#N`, the Potency result in assay [1], in assay [6], in [2] and in assay [4] was “inactive” throughout. The compound was called inactive in [5] and in assay [3].
`Cc1ccc(NC(N)=O)cc1`: the Potency entry in [1], in assay [6], in assay [2] and in assay [4] was “inactive” throughout. The compound was called inactive in [5] and in assay [3].
`CN(C)CCC[C@@]1(c2ccc(F)cc2)OCc2cc(C#N)ccc21`: the Potency entry in [1], in [6], in assay [2] and in assay [4] was “inactive” each time. The call in [5] and in assay [3] was inactive.
Turning to `COC(=O)c1c(C)cc(O)c(C)c1O`, the Potency is 61.1 µM (active) in assay [1], 54.5 µM (active) in assay [6] and 61.1 µM (active) in [2]. Also, the outcome in assay [5] and in [3] was inactive. The Potency result in assay [4] is “inactive”.
For `Nc1nc(Cl)cc(Cl)n1`, the Potency entry in [1] and in assay [6] was “inactive” in each case. Further, the compound was classed as inactive in assay [5] and in [3].
For the compound `CC12CCCC=C1C(=O)OC2=O` (configuration not stated), the Potency result in assay [1] and in assay [2] was “inactive” each time. In addition, the outcome in assay [5], in assay [7], in assay [8], in assay [3] and in assay [9] was inactive.
Consider `CCCC(=O)CC`, for which the Potency entry in [1], in assay [6], in assay [2] and in assay [4] was “inactive” each time. Also, the compound was classed as inactive in [5] and in assay [3].
Consider `CCCCCCC(O)CO` (configuration not stated), for which the Potency result in [6] and in assay [2] was “inactive” each time. Besides, the outcome in [5] was inactive.
Consider `CCCCCCCCCCCCCCBr`, for which the Potency result in [6], in assay [2] and in [4] was “inactive” in each case. Besides, the call in assay [5] and in assay [3] was inactive.
In the case of `CCO[Si](CC(C)C)(OCC)OCC`, the Potency result in assay [1], in [2] and in [4] was “inactive” each time. Moreover, the Potency in [6] was 24.3 µM (active). Moreover, in assay [3], the compound was called inactive.
